Compound activity deposited in PubChem by National Center for Advancing Translational Sciences (NCATS).
BRCT PPI red = BRCT-phosphoprotein interaction inhibition (red fluorophore); Potency, µM (top dose mostly 76.9 µM), without a hit: at the top dose activity change, negative = inhibition, most hits filed as inhibitors; BRCT-phosphopeptide binding, red fluorescence polarization; 75,000 compounds, 0.03% hits; P38398; also: % is scaled to controls: 0 for no effect and ±100 for the full control effect
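Fluorescence polarization: 100 nM His-tagged BRCA1 BRCT with 100 nM TAMRA-labelled phospho-BACH1 decapeptide, phosphate buffer pH 7.3 with 150 mM NaCl, DTT, 0.01% Tween 20; 12 min RT. Binding inhibition seen as FP decrease.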
YjeE inh = inhibitors of E. coli YjeE (TsaE); P0AF67; purified YjeE enzyme, qHTS inhibition assay; Potency, µM; 71,000 compounds, 0.05% hits; AID 605
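Fluorescence polarization of a BODIPY Texas Red–ADP probe (2 uM) bound to purified YjeE (10 uM) was read after 15 min room-temperature incubation with compounds. Loss of polarization marks inhibitors; ADP serves as titrated control.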
BRCT inh green = BRCA1 BRCT-phosphoprotein interaction inhibition. P38398. BRCA1 BRCT-phosphopeptide binding, green fluorescence polarization. Potency, µM (series often up to 76.9 µM), for the others: top-dose activity change, negative = inhibition, usual class: inhibitors. 75,000 compounds, 0.05% hits. AID 875;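 also: potency is read from the fitted curve at half-maximal effect; plate controls were peptide without protein for full effect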
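Compounds were incubated for 12 min at room temperature with a complex of 100 nM fluorescein-tagged pBACH1 decapeptide and 250 nM His-tagged BRCT protein. Buffer was phosphate pH 7.3 with EDTA, DTT and Tween 20. Disruption of binding lowers the polarization signal.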
Hsp90 Hop PPI = changes Hsp90-Hop TPR2A binding signal, up or down | Potency, µM (series often up to 57 µM), inactives show at the highest dose activity change, negative = inhibition | 71,000 compounds, 0.44% hits | AID 595 | AlphaScreen TPR2A-His6 binding biotin-Hsp90 C-terminal peptide; active = well fitted curve in either direction with a large enough effect; inconclusive = small, poorly fitted or top-dose-only effect, or another doubt; also: potency is read from the fitted curve at half-maximal effect; % is scaled to controls: 0 for no effect and ±100 for the full control effect
Pol III holo inh = DNA polymerase III holoenzyme inhibition. reconstituted DNA polymerase III holoenzyme replication, biochemical. Potency, µM (highest dose often 57.1 µM), inactives show top-dose activity change, negative = inhibition. 71,000 compounds, 0.25% hits; also: potency is read from the fitted curve at half-maximal effect; % is scaled to controls: 0 for no effect and ±100 for the full control effect
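Reconstituted *E. coli* holoenzyme (0.35 nM Pol III, 1 nM beta, 154 nM SSB, 2 nM primase) was preincubated with compound for 15 min at RT. Synthesis on 1.4 nM ssM13Gori ran 35 min, then was stopped with PicoGreen/EDTA and read as dsDNA fluorescence.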
Tau fil binding = binds recombinant human tau filaments; AID 596; 71,000 compounds, 2% hits; P10636; recombinant tau filaments, thioflavin S fluorescence, 15 h; filaments grown with octadecylsulfate alongside compound; Potency, µM (highest dose often 57.1 µM), for inactives: top-dose activity change, negative = inhibition;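 also: potency is read from the fitted curve at half-maximal effect; % is scaled to controls: 0 for no effect and ±100 for the full control effect; actives lower thioflavin S fluorescence by blocking filaments or displacing dye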
Target sequence (P10636 whole entry, looked up): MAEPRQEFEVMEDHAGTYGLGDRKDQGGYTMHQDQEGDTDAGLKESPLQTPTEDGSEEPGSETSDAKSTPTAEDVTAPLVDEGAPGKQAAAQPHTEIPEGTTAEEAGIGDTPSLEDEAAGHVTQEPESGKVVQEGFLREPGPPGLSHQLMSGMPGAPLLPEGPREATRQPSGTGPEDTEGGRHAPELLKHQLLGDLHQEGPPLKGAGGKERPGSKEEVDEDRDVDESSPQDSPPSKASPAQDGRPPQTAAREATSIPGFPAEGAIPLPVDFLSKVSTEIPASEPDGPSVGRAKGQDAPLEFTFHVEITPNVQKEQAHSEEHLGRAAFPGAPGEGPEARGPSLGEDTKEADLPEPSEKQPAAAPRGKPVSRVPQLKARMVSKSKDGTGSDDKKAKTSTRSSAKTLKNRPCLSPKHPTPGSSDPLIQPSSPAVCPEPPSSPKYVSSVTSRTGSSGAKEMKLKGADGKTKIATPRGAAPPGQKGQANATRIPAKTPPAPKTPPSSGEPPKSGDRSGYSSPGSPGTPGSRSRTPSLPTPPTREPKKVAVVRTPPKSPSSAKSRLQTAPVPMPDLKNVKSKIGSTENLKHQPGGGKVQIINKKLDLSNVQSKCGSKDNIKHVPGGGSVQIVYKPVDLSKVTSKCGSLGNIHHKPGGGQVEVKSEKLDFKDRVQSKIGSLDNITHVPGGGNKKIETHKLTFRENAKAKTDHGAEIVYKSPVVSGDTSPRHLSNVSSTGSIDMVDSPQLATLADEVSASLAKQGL
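His-tagged recombinant human tau (exons 2, 3, 10; 1 uM final) fibrillized with 30 uM sodium octadecylsulfate, 15 h at 37 C, in pH 7.4 HEPES buffer with 10 uM thioflavine S and 5 mM DTT. Reduced ThS fluorescence (450/510 nm) marks activity.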
* hit, by the source's call; i = inactive; ? = inconclusive; . = no result given; ! = not active in a repeat; [ ] = another dose, or the depositor's remark. Most compounds without a hit are left out; they make up all but 2.4% or so of the library. Unless noted, calls follow the shape of the dose curve; as a rule, active = well fitted curve in the direction sought with a large enough effect; inconclusive = small, poorly fitted or top-dose-only effect, or another doubt; inactive = no such curve, though single readings can be large; an effect the other way counts as inactive or inconclusive.

SMILES | BRCT PPI red | YjeE inh | BRCT inh green | Hsp90 Hop PPI | Pol III holo inh | Tau fil binding
CCOC(=O)c1ccc(-n2c(C)nc3ccccc3c2=O)cc1 | 0.3% | i | -3.2% | -1.8% | 2.8% | 7.1%
O=C1C2=CC[C@H]3C(=O)N(C4CCCCC4)C(=O)[C@@H]3[C@@H]2[C@H](O)[C@@H]2O[C@H]12 | -0.1%[15.4 µM] | . | -1.8%[15.4 µM] | . | . | .
CCn1c2ccccc2c2nnc(SCc3ccc(C(=O)OC)o3)nc21 | 0.4% | i | -0.2% | ? | 0.3% | 31.6µM*
O=C(O)C(=Cc1ccc(-c2ccccc2)cc1)C(=O)O | -1.3%[15.4 µM] | i | -0.5%[15.4 µM] | -2.3%[11 µM] | -8.0%[11.4 µM] | 6.2%[11.4 µM]
CN(C)C(=O)c1ccc(-c2cc(Nc3ccccc3)ncn2)cc1 | 0.0% | i | -2.1% | 0.0% | -7.4% | 1.2%
Clc1ccc(-c2noc(CN3CCCCC3)n2)cc1 | -1.2%[15.4 µM] | i | 0.7%[15.4 µM] | -1.6%[11 µM] | -11.7%[11.4 µM] | -5.7%[11.4 µM]
N#Cc1c(NC(=O)C(F)(F)F)sc2c3c(=O)c4ccccc4c(=O)c=3oc3ccccc3c12 | -0.9%[15.4 µM] | i | 0.5%[15.4 µM] | -6.4%[11 µM] | -4.9%[11.4 µM] | 3.98µM*
CCCCC(c1nnnn1CCOC)N1CCN(c2cccc(OC)c2)CC1 (configuration not stated) | -2.8% | i | 0.5% | -20.1% | ? | 12.6µM*
Fc1ccc(-c2cc(C(F)(F)F)nc(N3CCCCC3)n2)cc1 | -0.9% | i | -2.9% | ? | 1.1% | -4.8%
CCOC(=O)C1=C(C)NC2=C(C(=O)c3ccccc32)C1c1cccnc1 (configuration not stated) | 0.2% | i | -1.7% | -8.8% | 6.5% | 3.16µM*
Cc1cc(=S)[nH]c2ccccc12 | 0.5% | i | -1.4% | 3.4% | -3.2% | 7.4%
CCOC(=O)C1=C(CN2CCC(C)CC2)NC(=O)NC1c1ccc(Cl)cc1 (configuration not stated) | -0.6% | i | 1.9% | -8.3% | -5.4% | 15.8µM*
c1csc(CNc2nc(-c3ccoc3)nc3ccccc23)c1 | 1.4% | i | -0.9% | -9.5% | -4.3% | 25.1µM*
O=c1c(O)c(-c2ccc(O)c(O)c2)oc2cc(O)ccc12 | -1.6% | i | -1.1% | 5.2% | 0.794µM* | ?
NC1=C2NC=N[C@@H]2N(C/C=C\c2ccccc2)C=N1 | -3.4%[15.4 µM] | i | -0.9%[15.4 µM] | -2.2%[11 µM] | -9.5%[11.4 µM] | 11.8%[11.4 µM]
CCOC(=O)C1=C(CSc2nccn2C)NC(=O)NC1c1ccc2c(c1)OCO2 (configuration not stated) | 0.8% | i | -3.1% | -6.3% | -2.4% | 8.4%
COc1cc2nncc(SCc3ccc(Cl)c(Cl)c3)c2cc1OC | 0.2%[15.4 µM] | i | -0.7%[15.4 µM] | -4.6%[11 µM] | -4.2%[11.4 µM] | 2.6%[11.4 µM]
CCCC(c1nnnn1CCOC)N1CCN(c2cccc(OC)c2)CC1 (configuration not stated) | -1.3% | i | -0.7% | -6.9% | -1.2% | -28.0%
c1ccc(Nc2cc(Nc3ccccc3)[nH]n2)cc1 | 0.3% | i | -3.5% | -22.8% | -2.0% | 20µM*
O=C(OC1CCCCC1)c1ccc2c(c1)C1C=CCC1C(C(=O)O)N2 (configuration not stated) | ? | i | ? | ? | 20µM* | 0.631µM*
CCc1nc(N2CCOCC2)c(C#N)c2c1COC(C)(C)C2 | -3.0% | i | -0.1% | -1.4% | 6.7% | 23.8%
CCC(=O)OCC(=O)c1c(N)n(Cc2ccccc2)c(=O)n(C)c1=O | 1.0% | i | 0.9% | -1.1% | -2.9% | 13.3%
O=c1c(O)c(-c2ccc(O)cc2)oc2cc(O)cc(O)c12 | -1.9% | i | 4.5% | -6.1% | -11.1% | 31.6µM*!
CCCN(CCc1ccccc1)[C@H]1CCc2c(O)cccc2C1 | -2.9% | i | -1.6% | ? | -6.9% | -2.0%
COc1cccc(NC(=O)CSc2nnc(-c3cc(-c4ccccn4)nc4ccccc34)o2)c1 | -0.7% | i | 4.9% | -8.3% | -0.6% | 25.1µM*
SMILES | BRCT PPI red | YjeE inh | BRCT inh green | Hsp90 Hop PPI | Pol III holo inh | Tau fil binding
C/C=C/C=C/C=O | -1.6% | i | -1.1% | -0.5% | -0.7% | 10.8%
COc1ccc(N2CCN(C(=O)c3ccc(NS(=O)(=O)c4ccc(F)cc4)cc3)CC2)cc1 | -1.8% | i | -4.5% | -22.0% | 0.7% | 15.8µM*
Cc1ccc(-c2nc(-c3ccccc3)no2)c(Cl)c1 | -0.2% | i | -0.5% | 25.1µM* | 0.9% | 18.3%
CCOc1ccc(S(=O)(=O)Nc2cccc(C(=O)N3CCN(c4ccc(OC)cc4)CC3)c2)cc1 | -1.1% | i | -1.8% | -13.8% | -3.1% | -16.4%
Clc1ccc(-c2nnc(N3CCCC3)nn2)cc1 | -0.3% | i | -2.5% | -11.6% | -0.5% | 12.6µM*
CCOC(=O)c1ccc(-n2[nH]c(-c3ccccc3)cc2=O)cc1 | -0.1% | i | 5.0% | -10.5% | -1.5% | 15.8µM*
N#CC(=C1CCCC1)c1nc(-c2ccccc2O)cs1 | 0.5% | i | 7.0% | -12.7% | 7.6% | 12.6µM*
CC(=O)C1=C(C)NC(SCC(=O)c2ccc(Cl)c(Cl)c2)=C(C#N)C1c1ccco1 (configuration not stated) | 3.5% | i | 3.1% | -11.9% | -11.7% | 1µM*
Cc1nc(C)c(C(=O)Nc2nc3c(C)cccc3s2)o1 | -5.2% | i | 0.0% | -9.9% | -15.8% | 31.6µM*
O=C(Nc1ccc2c(c1)OCCO2)C1CCN(S(=O)(=O)c2cccs2)CC1 | -0.5% | i | 1.7% | 5.4% | 6.0% | -1.7%
CC(C)OCCCn1c(-c2ccco2)nc2nc3ccccc3nc21 | 0.2% | i | 2.6% | 2.8% | -3.2% | 15.8µM*
COc1cc(C)cc2c(-c3c(O)cc(O)c4c3C[C@H](C)N[C@@H]4C)cc(-c3cc(-c4c(O)cc(O)c5c4C[C@H](C)N[C@@H]5C)c4cc(C)cc(OC)c4c3O)c(O)c12 | 0.0%[15.4 µM] | i | -0.1%[15.4 µM] | -12.5%[11 µM] | -6.8%[11.4 µM] | 3.98µM*
Cc1ccc(-c2cc(C(F)F)nc(N3CCC(C)CC3)n2)cc1 | 0.4% | i | -2.5% | 25.1µM* | -2.4% | -0.7%
CC1CCN(c2nc(-c3ccco3)c3c(c2C#N)CC(C)(C)OC3)CC1 | -0.6% | i | 3.2% | 25.1µM* | -4.7% | -16.6%
Cn1c(/N=C/c2c(O)ccc3ccccc23)nc2ccccc21 | -1.4% | i | -0.2% | -10.8%[11 µM] | -8.5%[11.4 µM] | ?
CN(C)CC(C)(C)CNC(=O)c1ccc(-n2c(=O)c(=O)[nH]c3ccccc32)cc1 | -1.0% | . | -4.0% | . | . | .
